Many of the other results were omitted from the sample, so hits are more common in it than they were.
KDM5B inhibitor: Primary screen for KDM5B Histone Demethylases FDH-coupled qHTS. Lysine-specific demethylase 5B (Homo sapiens), Q9UGL1. KDM5B demethylase, FDH-coupled NADH fluorescence (FDH is formaldehyde dehydrogenase). Potency, µM (highest dose often 57.7 µM), hits mostly inhibitors. 220,000 compounds, 2.6% hits. AID 1347165, 2019; active = well fitted inhibition curve with a large enough effect; also: nearly all actives have a fitted effect of over 70% in size
Target sequence (Q9UGL1 whole entry, looked up): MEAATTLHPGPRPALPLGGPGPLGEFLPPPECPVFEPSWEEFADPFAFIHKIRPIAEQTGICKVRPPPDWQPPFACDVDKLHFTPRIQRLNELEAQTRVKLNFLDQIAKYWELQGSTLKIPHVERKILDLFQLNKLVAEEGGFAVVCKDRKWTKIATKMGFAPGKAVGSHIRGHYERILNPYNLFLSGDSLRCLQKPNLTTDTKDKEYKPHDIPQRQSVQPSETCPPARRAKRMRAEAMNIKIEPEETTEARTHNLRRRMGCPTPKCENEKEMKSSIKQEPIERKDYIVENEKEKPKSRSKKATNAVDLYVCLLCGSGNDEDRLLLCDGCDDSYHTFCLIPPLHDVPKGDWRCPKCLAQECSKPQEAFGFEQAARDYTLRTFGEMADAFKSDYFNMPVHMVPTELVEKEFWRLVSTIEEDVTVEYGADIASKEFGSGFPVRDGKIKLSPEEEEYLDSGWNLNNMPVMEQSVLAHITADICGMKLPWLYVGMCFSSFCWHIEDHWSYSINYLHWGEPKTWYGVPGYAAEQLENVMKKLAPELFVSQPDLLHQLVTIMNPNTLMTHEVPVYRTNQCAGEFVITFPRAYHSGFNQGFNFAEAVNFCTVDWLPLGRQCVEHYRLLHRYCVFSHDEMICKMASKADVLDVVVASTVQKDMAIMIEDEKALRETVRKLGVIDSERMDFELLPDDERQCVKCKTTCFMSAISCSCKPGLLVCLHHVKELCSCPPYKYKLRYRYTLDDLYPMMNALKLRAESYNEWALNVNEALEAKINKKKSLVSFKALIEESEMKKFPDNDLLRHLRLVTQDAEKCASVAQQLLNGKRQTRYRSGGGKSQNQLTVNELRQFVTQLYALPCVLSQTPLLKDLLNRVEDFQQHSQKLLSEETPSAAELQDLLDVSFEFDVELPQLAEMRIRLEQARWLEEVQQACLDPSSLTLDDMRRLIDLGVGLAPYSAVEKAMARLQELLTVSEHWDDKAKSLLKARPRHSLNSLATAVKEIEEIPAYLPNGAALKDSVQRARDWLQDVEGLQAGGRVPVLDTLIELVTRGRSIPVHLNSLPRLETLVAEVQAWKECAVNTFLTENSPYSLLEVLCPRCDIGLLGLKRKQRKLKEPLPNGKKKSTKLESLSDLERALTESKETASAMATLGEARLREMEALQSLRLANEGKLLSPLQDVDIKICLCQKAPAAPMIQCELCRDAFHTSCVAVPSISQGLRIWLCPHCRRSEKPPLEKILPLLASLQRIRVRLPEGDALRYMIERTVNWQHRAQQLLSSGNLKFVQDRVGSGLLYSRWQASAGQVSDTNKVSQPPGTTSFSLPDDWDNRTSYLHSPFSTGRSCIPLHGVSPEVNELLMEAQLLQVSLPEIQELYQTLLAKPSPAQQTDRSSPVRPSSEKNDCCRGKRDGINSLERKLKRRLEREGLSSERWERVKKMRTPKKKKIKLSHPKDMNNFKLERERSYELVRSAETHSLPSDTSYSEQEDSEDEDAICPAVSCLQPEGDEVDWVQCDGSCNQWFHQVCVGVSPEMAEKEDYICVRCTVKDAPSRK
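Compound dilutions met 200 nM (final) KDM5BΔAP for 10 min at room temperature before substrate addition. The substrate mix held 12.5 µM H3K4me3 with cofactors 25 µM α-ketoglutarate and 50 µM Fe²⁺. NADH signal gain over 30 min defined activity.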
A number is an active result; 0 = inactive.

SMILES	KDM5B inhibitor
O=C(Cn1c(=O)nc2n1C(=O)N(c1ccccc1)C2)NCc1ccccc1	0
CCC(=O)N1CCCC(CN2CCN(c3ccccn3)CC2)C1 (centres undefined)	0
COCCOc1ccc(C(=O)N[C@@H]2CN(C(=O)Nc3ccc(F)cc3)CCC[C@H]2O)cc1	0
COc1ccccc1CNc1ccc2nnc(C)n2n1	0
CCN(CC)c1ccc(C(=O)NCc2nnc3c(-c4nc(C(C)C)no4)cccn23)cc1	0
O=C(NC1CCCCC1)C1CCCN(S(=O)(=O)c2cccc3cccnc23)C1 (centres undefined)	0
CCc1nc2c(=O)n(CC(=O)N3CCC(Cc4ccccc4)CC3)nc(C)c2s1	0
COc1ccc(-c2cc3c(=O)n(CCNC(=O)c4sccc4C)ccn3n2)cc1	25µM
c1ccc(-c2ccc(CNCc3ccco3)cc2)cc1	0
CCCn1cc(CN2CCC(n3nccc3NC(=O)c3ccccc3)CC2)c(C)n1	0
NC(=O)[C@@H]1CN(C(=O)COc2ccccc2)C[C@H]1COc1ccccc1	0
OCC1CCCCN1CCNc1nccc(-c2cccnc2)n1 (centres undefined)	25.1µM
COc1ccc(Nc2nc(-c3ccc(CN(C)C(C)=O)cc3)cs2)cc1	0
Cc1ccc(CNC(=O)c2ccc3oc(=O)n(Cc4ccccc4)c3c2)cc1	0
O=C(N[C@H]1C[C@H]2C(=O)Nc3ccc(-c4cccs4)cc3C(=O)N2C1)c1ccccc1	31.6µM
Cn1cnc2ccc(-c3ccsc3)nc2c1=O	35.5µM
CN1C(=O)c2cccn2CC1CNC(=O)NC1CCCC1 (centres undefined)	0
O=C(CC(c1ccccc1)c1ccccc1F)NCc1cccnc1 (centres undefined)	0
O=C(O)CCC(NC(=O)C12CC3CC(CC(C3)C1)C2)C(=O)O (centres undefined)	0
CNS(=O)(=O)c1cc(C(=O)NCc2coc(-c3cccs3)n2)cc(C)c1C	0
O=C(c1ccoc1)N1CCCCC1c1nc(CCOCC2CC2)no1 (centres undefined)	0
c1cncc(COC2CCN(c3ncncn3)CC2)c1	0
COc1ccc(C(=O)NC2CCCN(c3cc(-c4ccc(Cl)cc4)[nH]n3)C2)cc1 (centres undefined)	0
O=[N+]([O-])c1cccc(-c2noc([C@@H]3C[C@@H](O)CN3Cc3ccccc3O)n2)c1	0
O=C1Nc2ccc(-c3ccc(Cl)cc3)cc2C(=O)N2CC[C@H](NS(=O)(=O)c3cccs3)C[C@@H]12	0
SMILES	KDM5B inhibitor
O=C1CCN(Cc2cccnc2)CCCC(C(=O)NCCCN2CCOCC2)CCN1 (centres undefined)	0
Cn1c(-c2ccccc2)c(/C=N/Nc2ccc(S(=O)(=O)Nc3ccccc3)cc2[N+](=O)[O-])c2ccccc21	0
O=C(C1CCCC1)N1CCN(c2nc3ccccc3o2)CC1	0
CCCN1C(=O)c2ccccc2NC1c1cc2ccccc2[nH]c1=O (centres undefined)	0
O=C(NCC1CCCCC1)c1ccncc1	0
CCCc1noc(-c2ccn3c(CNC(=O)c4cccc(C)c4)nnc3c2)n1	0
O=C1c2cc(N3CCOCC3)nc(-c3ccccc3Oc3ccccc3)c2CN1C1COC1	28µM
CC(=O)N1CCCC(C(=O)NCCc2csc(-c3ccncc3)n2)C1 (centres undefined)	22µM
Cc1ccc(C(=O)NCCC2=CCCCC2)s1	0
Cc1ccc(C(=O)NC2CCN(c3cc(-c4ccccc4)[nH]n3)C2)cc1 (centres undefined)	14µM
COc1ccc(OC)c(CNC(=O)N2CCc3sccc3C2)c1	0
CSc1ccc(NC(=O)c2ccc3c(c2)CCC3)cc1	0
Cc1nc2c(sc3cccc(F)c32)c(=O)n1CC(=O)Nc1ccccc1C(F)(F)F	0
CC(C)c1noc(-c2cn(C3CCN(C(=O)Cc4ccc(F)cc4)CC3)nn2)n1	0
O=C(COc1ccccc1)N1CCC(Oc2cnc3c(ccn3-c3cncnc3)c2)CC1	0
CN(CC(=O)Nc1ccccc1Cl)Cc1csc(-c2ccccc2)n1	0
COCCN1Cc2ccc(Nc3cccnc3)nc2C(C)(C(=O)NCc2ccncc2)C1 (centres undefined)	25µM
COc1ccccc1C(C(=O)O)N1CCC(OCc2cccnc2)CC1 (centres undefined)	0
COc1ccc(-c2cc(C(=O)NCc3c(C)cc(C)[nH]c3=O)c3c(c2)N(C(C)C)CCO3)cc1	32µM
O=C(NCc1cccnc1)c1ccc2ccccc2c1	0
O=C1COc2ccc(OCc3cncs3)nc2CN1Cc1ccc(F)cc1	0
Nc1nc(-c2cc3ccccc3o2)cs1	0
COc1cccc(CN2Cc3nc(-c4cnn(Cc5ccccc5)c4)ccc3OCC2=O)c1	0
Cc1cc(C(=O)NC2CC2)c2cc(Br)ccc2n1	0
CCOC(=O)c1cc(Cl)c(C(=O)OCC)cc1Cl	0
SMILES	KDM5B inhibitor
Cc1ccc2oc(=O)cc(CN3CCN(CCO)CC3)c2c1	0
COc1cccc(N2CC(C(=O)NCC3CC3)NC2=O)c1 (centres undefined)	0
O=C(CCn1ccc(=O)[nH]c1=O)N1CC[C@@H](c2ccc3c(c2)OCO3)[C@H](O)C1	0
FC(F)(F)c1ccccc1N/N=C/c1ccc(Br)cc1	0
c1cc(Cn2ccc3c(N4CCOCC4)nc(-c4cncnc4)cc32)ccn1	0
COc1ccc(NC(=O)c2nnn3c2COC(c2ccc(F)cc2)C3)cc1Cl (centres undefined)	0
COc1ccccc1-c1cc(C(=O)NC(C)C)nn2cccc12	0
CCCN(C)C(=O)c1ccc(-c2nnc3ccc(NC(=O)C4CCC4)cn23)cc1	22µM
COc1cccc(/C=C/c2nc(C#N)c(NCc3ccc4c(c3)OCO4)o2)c1	0
CC1(C(=O)NCC2CC2)CCCc2cnc(NCc3ccccc3)nc21 (centres undefined)	35µM
CCC(=O)N1Cc2ccccc2CC2(CCN(CCc3ccc(C)cc3)CC2)C1	0
COc1ccc(C(=O)NCc2nnc3cc(-c4nc(C)no4)ccn23)cc1F	7.9µM
COc1ccc(CNC(=O)C2CC(=O)N(c3n[nH]c4cccc(F)c34)C2)cc1 (centres undefined)	0
COc1ccc(-c2noc([C@@H]3CCCN3C(=O)c3ccc(F)c(F)c3)n2)cc1OC	0
CN(Cc1ccccc1C(F)(F)F)C(=O)C1CCN(Cc2cccnc2)CC1	0
O=C(NC1CCN(c2cc(-c3cccs3)[nH]n2)CC1)c1cccc(F)c1	0
O=C(NCCc1nc(Cc2ccccc2)no1)[C@H]1CCC[C@@H](O)C1	0
COc1ccc(-c2noc([C@@H]3CCCN3C(=O)c3ccc(C)cc3)n2)cc1OC	0
CC(C)c1noc(CN(C)C(=O)c2cc(-c3cnn(C)c3)nc3ccccc23)n1	28µM
O=C(NC(C1CC1)C1CC1)c1cncc(Br)c1	0
COCCN1C(=O)c2ccccc2N2C(=O)CCC12C(=O)OCc1cc(=O)oc2cc(C)ccc12 (centres undefined)	0
CC(C#N)(NC(=O)CSc1ccc2ccccc2n1)C1CC1 (centres undefined)	0
Cc1ccc(N(CCC#N)C(=O)CN(C)CC(=O)Nc2ccccc2Cl)cc1	0
COc1ccc(C(=O)NC2CCN(CC(=O)NCc3cccc(OC)c3)CC2)cc1	0
O=C(CSc1nnc2c(=O)n(-c3ccccc3)ccn12)N1CCN(c2ccccc2F)CC1	0
CCOc1ccc(C2Cn3nnc(-c4nc(C)no4)c3CO2)cc1 (centres undefined)	0
CC1(COc2ccc3[nH]ccc3c2)COc2ccc(C(=O)Nc3cccnc3)cc2N1 (centres undefined)	35µM
CCc1ccc(/C=C2\N=C(SC)SC2=O)cc1	0
O=C1COCC2(CN1Cc1cccc(OC(F)(F)F)c1)CN(c1nccs1)C2	0

Assay outcomes: PubChem BioAssay, National Center for Advancing Translational Sciences (NCATS)
